Some test systems named below: SK-MEL-2 melanoma; EKVX NSCLC; SN12C renal; UO-31 renal; TK-10 renal; ACHN renal; CAKI-1 renal; A498 renal; SR leukemia; RPMI-8226 leukemia; OVCAR-8 ovarian; OVCAR-5 ovarian; OVCAR-4 ovarian; SK-OV-3 ovarian; IGROV1 ovarian; OVCAR-3 ovarian; HS 578T breast; NCI/ADR-RES ovarian; MOLT-4 leukemia.
Holding throughout (experiment): NCI-60 one-dose screen, 48 h (100 = growth as untreated, 0 = no growth, -100 = all killed)
Conditions in all cases: 10 µM unless noted

About 83,000 compounds went through this panel and 20% of them were active in at least one assay; those are over-represented in the sample as a whole.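 The test compound was applied at a single concentration to cells in 96-well plates for 48 hours, and percent growth was recorded.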 A number with no mark means an inactive call. Activity calls are given as the source filed them. How the source made its calls: active means growth percent below 10; inactive means the rest.

Nine molecules from PubChem BioAssay (NCI) can be followed below.

With `COc1ccc(NC(=O)c2nc(-c3cc(OC)c(OC)c(OC)c3)n(-c3cccc4ccccc34)n2)cc1OC`, the growth with SK-MEL-2 melanoma is 43.7%; with EKVX NSCLC, 44.6%; in the test on SN12C renal, 52.9%; in the test on UO-31 renal it was 6.34% (active); in the test on TK-10 renal it was 44.8%; with ACHN renal, 30.6%. The growth in the test with CAKI-1 renal is 20.1%; with A498 renal, 42.6%; with SR leukemia it was 33.1%; with RPMI-8226 leukemia, 11.6%; in the test with OVCAR-8 ovarian, 52.5%; with OVCAR-5 ovarian, 56.1%. Moreover, the growth in the test with OVCAR-4 ovarian is 45.5%; with SK-OV-3 ovarian, 38.3%; in the test on IGROV1 ovarian, 22.9%; with OVCAR-3 ovarian it was 27.7%; in the test with HS 578T breast, 23.4%; in the test on NCI/ADR-RES ovarian, 35.2%.

As to `COC(=O)c1c2c(c(C)[n+]([O-])c1C)C(=O)C(NCc1ccc(F)c(Cl)c1)=CC2=O`, the growth with SK-MEL-2 melanoma is 29.4%; in the test with EKVX NSCLC, 37.8%; in the test on SN12C renal, -0.149% (active); with UO-31 renal, 41.7%; in the test on TK-10 renal, 58.8%; with ACHN renal, 30.9%. Moreover, the growth in the test on CAKI-1 renal was 34%; in the test on A498 renal, 78%; with MOLT-4 leukemia it was -19.2% (active); with RPMI-8226 leukemia, 20.6%; with OVCAR-8 ovarian, -14.5% (active); with OVCAR-5 ovarian, 38.2%. Besides, the growth was -96.4% (active) in the test with OVCAR-4 ovarian; 87.2% in the test on SK-OV-3 ovarian; 3.18% (active) in the test with IGROV1 ovarian; -21.3% (active) in the test with OVCAR-3 ovarian; 68% with HS 578T breast; 0.134% (active) in the test on NCI/ADR-RES ovarian.

In the case of `CNC(=O)NCC1OC(n2cnc3c(NC(=O)Nc4ccccc4)ncnc32)C(O[Si](C)(C)C(C)(C)C)C1CC(=O)N(C)OC` (stereo not given), the growth is -4.44% (active) with SK-MEL-2 melanoma; 21.4% in the test on EKVX NSCLC; 16.8% in the test with SN12C renal; -6.83% (active) in the test on UO-31 renal; 7.05% (active) with TK-10 renal; 11.4% with ACHN renal. Also, the growth in the test on CAKI-1 renal was 43%; in the test with A498 renal, 45.6%; with MOLT-4 leukemia, -11.7% (active); with SR leukemia, -56% (active); in the test on OVCAR-8 ovarian, 20.4%; with OVCAR-4 ovarian, 19%. In addition, the growth in the test with SK-OV-3 ovarian is 40.7%; in the test with IGROV1 ovarian, -36.6% (active); in the test with OVCAR-3 ovarian it was 7.61% (active); with HS 578T breast, 3.64% (active); in the test on NCI/ADR-RES ovarian, 54.4%.

Take `COc1cc2c(cc1-c1c(C)noc1C)ncc1nc(C3CCCCC3)n(C3CCC(OC(F)F)CC3)c12` (stereo not given): the growth was 6.6% (active) with SK-MEL-2 melanoma; 41.1% in the test with EKVX NSCLC; 52.7% in the test on SN12C renal; 8.28% (active) in the test on UO-31 renal; 24.1% in the test on TK-10 renal; 37.4% in the test with ACHN renal. Moreover, the growth was 42.7% with CAKI-1 renal; 28.3% in the test on A498 renal; 18.4% in the test with MOLT-4 leukemia; 16.7% in the test with SR leukemia; 63.5% in the test on OVCAR-5 ovarian; 40.3% in the test with OVCAR-4 ovarian. Further, the growth in the test with SK-OV-3 ovarian was -2.64% (active); in the test with IGROV1 ovarian it was 50.9%; with OVCAR-3 ovarian it was 27.8%; with HS 578T breast, 52.2%; in the test with NCI/ADR-RES ovarian, 30%.

Consider `COc1ccc(CN2C(=O)C(Cl)=C(Nc3cccc(C(F)(F)F)c3)C2=O)cc1`, for which the growth in the test on SK-MEL-2 melanoma is 81.7%; with EKVX NSCLC, 63.4%; in the test on SN12C renal it was 72.8%; in the test with UO-31 renal, 28.5%; in the test with TK-10 renal, 88.2%; in the test on ACHN renal it was 52.5%. Moreover, the growth with CAKI-1 renal is 37.4%; in the test on A498 renal, 57.6%; in the test on MOLT-4 leukemia, 11.9%; with SR leukemia, 9.34% (active); in the test with OVCAR-8 ovarian it was 42.5%; with OVCAR-5 ovarian, 55.1%. The growth was 47.6% in the test with OVCAR-4 ovarian; 75.8% in the test with SK-OV-3 ovarian; 36.1% in the test with IGROV1 ovarian; 62% in the test on OVCAR-3 ovarian; 57% in the test with HS 578T breast; 38.9% in the test on NCI/ADR-RES ovarian.

On to `Cc1ccc(Nc2nc(N)nc(CSCC(=O)NN)n2)cc1`, for which the growth was 109% with SK-MEL-2 melanoma; 102% in the test on EKVX NSCLC; 94.6% in the test on SN12C renal; 88.2% in the test on UO-31 renal; 115% with TK-10 renal; 101% in the test with ACHN renal. In addition, the growth in the test on CAKI-1 renal was 89.8%; with A498 renal, 77.7%; in the test with SR leukemia, 87%; in the test on RPMI-8226 leukemia, 101%; with OVCAR-8 ovarian, 103%; in the test on OVCAR-5 ovarian it was 103%. The growth was 93.7% in the test on OVCAR-4 ovarian; 101% in the test on SK-OV-3 ovarian; 99.5% with IGROV1 ovarian; 105% with OVCAR-3 ovarian; 90.9% with HS 578T breast; 104% in the test with NCI/ADR-RES ovarian.

On to `CN1CCN(CC(=O)Nc2nc(-c3cccc(NS(=O)(=O)c4cccc5c(N(C)C)cccc45)c3)cs2)CC1`, for which the growth in the test on SK-MEL-2 melanoma was 94.3%; in the test with EKVX NSCLC, 66.4%; in the test on SN12C renal, 69.7%; in the test with UO-31 renal it was 58.3%; with TK-10 renal, 100%; with ACHN renal it was 82.3%. Also, the growth with CAKI-1 renal was 67.9%; in the test with A498 renal, 96.8%; in the test on MOLT-4 leukemia, 46.2%; in the test with SR leukemia, 11.5%; in the test on OVCAR-8 ovarian, 87.9%; with OVCAR-5 ovarian, 86.6%. In addition, the growth with OVCAR-4 ovarian was 61.2%; in the test with SK-OV-3 ovarian, 93.1%; in the test on IGROV1 ovarian it was 86.6%; in the test on OVCAR-3 ovarian, 74.4%; with HS 578T breast, 75%; with NCI/ADR-RES ovarian, 87.3%.

Turning to `COc1nc2c(c(=O)n1C)CN(c1ccccc1)C(=O)CN2C`, the growth in the test with SK-MEL-2 melanoma is 69.6% [100 µM]; in the test with EKVX NSCLC, 58.2% [100 µM]; in the test with SN12C renal, 51.3% [100 µM]; in the test with UO-31 renal, 26% [100 µM]; in the test on TK-10 renal it was 52.3% [100 µM]; with ACHN renal, 46.4% [100 µM]. For the same molecule, the growth was 61.7% [100 µM] in the test on CAKI-1 renal; 61% [100 µM] in the test on A498 renal; 40.6% [100 µM] in the test on MOLT-4 leukemia; 51.5% [100 µM] in the test with SR leukemia; 47.4% [100 µM] in the test with OVCAR-8 ovarian; 79.9% [100 µM] in the test with OVCAR-5 ovarian. Also, the growth in the test on OVCAR-4 ovarian is 53.4% [100 µM]; in the test with SK-OV-3 ovarian, 62.5% [100 µM]; in the test on IGROV1 ovarian it was 37.6% [100 µM]; in the test with OVCAR-3 ovarian it was 56.5% [100 µM]; with HS 578T breast, 59.9% [100 µM]; with NCI/ADR-RES ovarian it was 54.2% [100 µM].

As to `COc1ccc2oc3c(C)c4c(c(C)c3c2c1)C(=O)N(Cc1ccccc1)C4=O`, the growth in the test on SK-MEL-2 melanoma was 105%; with EKVX NSCLC it was 92.9%; in the test on SN12C renal, 89.8%; with UO-31 renal, 80.7%; in the test with TK-10 renal it was 120%; in the test on ACHN renal, 88.3%. Besides, the growth in the test with CAKI-1 renal is 81.1%; in the test with A498 renal it was 109%; in the test with MOLT-4 leukemia, 106%; with RPMI-8226 leukemia, 100%; in the test with OVCAR-8 ovarian, 91.2%; with OVCAR-5 ovarian it was 99.9%. Besides, the growth was 90.7% in the test on OVCAR-4 ovarian; 103% with SK-OV-3 ovarian; 94.6% in the test on IGROV1 ovarian; 89.3% in the test with OVCAR-3 ovarian; 85.5% in the test on HS 578T breast; 95.3% with NCI/ADR-RES ovarian.
